In all, about 2,000 compounds went through this assay and about 110 (5.5%) showed an effect of 50% or more. The sample as a whole holds a higher share of strong results than the screen did.

The experiment addresses Genome polyprotein (dengue virus type 2) (UniProt P29990).
[1] abbreviates: Thailand/16681/1984, Concentration 25.0 uM, Number of replicates 1.0.

A word on the inhibition: it is the drop in the measured response relative to a control, in per cent. On to `CC(C)Cn1cccc(C(=O)Nc2ccncc2C(F)(F)F)c1=O`, for which the inhibition was -3.89% (Thailand/16681/1984, Concentration 49.5 uM, Number of replicates 2.0, Standard deviation 5.23322293563183 %); -4.73% (Thailand/16681/1984, Concentration 99.01 uM, Number of replicates 2.0, Standard deviation 0.16283923825626637 %); -6.94% (Thailand/16681/1984, Concentration 198.0 uM, Number of replicates 2.0, Standard deviation 1.971758036933884 %).
Consider `O=Cc1ccc(N2CCC(C(=O)N3CCN(C(=O)[C@H]4COc5ccccc5O4)CC3)CC2)cc1`, for which the inhibition under setting [1] was found to be 13%.
With `NCc1cccc(NC(=O)[C@H]2CC(F)(F)CN2C(=O)OCc2ccccc2)c1`, the inhibition by setting is: (Thailand/16681/1984, Concentration 49.5 uM, Number of replicates 2.0, Standard deviation 3.8817212285914895 %) -3.13%; (Thailand/16681/1984, Concentration 99.01 uM, Number of replicates 2.0, Standard deviation 4.048573795130085 %) -2.21%; (Thailand/16681/1984, Concentration 198.0 uM, Number of replicates 2.0, Standard deviation 4.090127173867097 %) -1.49%.
With `O=Cc1ccc(N2CCC(C(=O)N(Cc3ccco3)Cc3cccs3)CC2)cc1`, the inhibition under setting [1] worked out at 11%.
As to `Cc1cc(CO)c2cccc(NC(=O)c3ccc(N)nn3)c2n1`, the inhibition turned out to be 11% (Thailand/16681/1984, Concentration 49.95 uM, Number of replicates 2.0, Standard deviation 1.176901179972867 %) and 19.5% (Thailand/16681/1984, Concentration 99.9 uM, Number of replicates 2.0, Standard deviation 1.886285239678155 %).
As for `C[C@@H](Cc1ccc(C(F)(F)F)cc1)NC(=O)C1CCN(c2ccc(C=O)cc2)CC1`, under setting [1], the inhibition amounted to 8.27%.
On the same count and under the same terms, to `O=Cc1ccc(N2CCC(C(=O)NCC34CC5CC(CC(C5)C3)C4)CC2)cc1` belongs 11.8%.
As for `c1ccc2[nH]c(CN3CC[C@H](c4c[nH]c5ccccc45)C3)cc2c1`, the inhibition is, setting by setting: (Thailand/16681/1984, Concentration 49.5 uM, Number of replicates 2.0, Standard deviation 0.7608740215940771 %) 4.51%; (Thailand/16681/1984, Concentration 99.01 uM, Number of replicates 2.0, Standard deviation 0.30587350380986955 %) 4.39%; (Thailand/16681/1984, Concentration 198.0 uM, Number of replicates 2.0, Standard deviation 0.6449469231287406 %) 3.06%.
With `Cc1c(Br)cnc(NC(=O)C2CCN(c3ccc(C=O)cc3)CC2)c1[N+](=O)[O-]`, under setting [1], the inhibition worked out at 13.3%.
On to `Cc1nn(Cc2nnc(C(C)C)o2)cc1C1CCNCC1`, for which the inhibition (Thailand/16681/1984, Concentration 49.5 uM, Number of replicates 2.0, Standard deviation 1.2271984598057826 %) is -1.09%; the inhibition (Thailand/16681/1984, Concentration 99.01 uM, Number of replicates 2.0, Standard deviation 0.3137269789739955 %) was -1.28%; the inhibition (Thailand/16681/1984, Concentration 198.0 uM, Number of replicates 2.0, Standard deviation 0.585185347191749 %) was -1.14%.
On to `O=Cc1ccc(N2CCC(C(=O)N3CCN(c4ncccn4)CC3)CC2)cc1`, for which the inhibition under setting [1] stood at 13.4%.
Regarding `O=C(NC[C@H]1CCOC1)c1cc(Cl)ccc1NS(=O)(=O)c1ccc(Oc2ccccc2Cl)cc1`, the inhibition (Thailand/16681/1984, Concentration 49.5 uM, Number of replicates 2.0, Standard deviation 2.9570930238802475 %) is 78.1%; the inhibition (Thailand/16681/1984, Concentration 99.01 uM, Number of replicates 2.0, Standard deviation 0.09728436725720986 %) is 83.4%; the inhibition (Thailand/16681/1984, Concentration 198.0 uM, Number of replicates 2.0, Standard deviation 0.16101849440059574 %) was found to be 79%.
On to `O=S(=O)(NC1CCCCC1)c1ccc(Oc2ccccc2Cl)cc1`, for which the inhibition runs as follows: (Thailand/16681/1984, Concentration 49.5 uM, Number of replicates 2.0, Standard deviation 1.7919780415060578 %) 0.164%; (Thailand/16681/1984, Concentration 99.01 uM, Number of replicates 2.0, Standard deviation 2.26588512977007 %) 2.51%; (Thailand/16681/1984, Concentration 198.0 uM, Number of replicates 2.0, Standard deviation 2.2194744531827233 %) 5.38%.
For the molecule `O=C(N[C@H]1CCOC1)c1cc(Cl)ccc1NS(=O)(=O)c1ccc(Oc2ccccc2Cl)cc1`, the inhibition reads like this: (Thailand/16681/1984, Concentration 49.5 uM, Number of replicates 2.0, Standard deviation 0.8156312071794307 %) 64.1%; (Thailand/16681/1984, Concentration 99.01 uM, Number of replicates 2.0, Standard deviation 0.42939613872644544 %) 63.6%; (Thailand/16681/1984, Concentration 198.0 uM, Number of replicates 2.0, Standard deviation 0.707503298737338 %) 53%.
With `Cc1cc(CN)c2cccc(Cl)c2n1`, the inhibition is, setting by setting: (Thailand/16681/1984, Concentration 49.95 uM, Number of replicates 2.0, Standard deviation 5.413623438036859 %) -7.74%; (Thailand/16681/1984, Concentration 99.9 uM, Number of replicates 2.0, Standard deviation 5.696602605148216 %) -7.99%.
Consider `CN(CCO[Si](C)(C)C(C)(C)C)C(=O)C1CCN(c2ccc(C=O)cc2)CC1`, for which, under setting [1], the inhibition was found to be 11.8%.
For the molecule `Cc1cc(CO)c2cccc(Cc3cccc(NC(=O)C(=O)c4ccco4)c3)c2n1`, the inhibition is -0.234% (Thailand/16681/1984, Concentration 49.95 uM, Number of replicates 2.0, Standard deviation 2.5499602835301056 %) and -0.946% (Thailand/16681/1984, Concentration 99.9 uM, Number of replicates 2.0, Standard deviation 0.7837509937910023 %).
Take `Cc1cc(C(=O)N2CCN(C(=O)c3cc(C(C)(F)F)n[nH]3)CC2)cc2nn[nH]c12`: the inhibition (Thailand/16681/1984, Concentration 49.5 uM, Number of replicates 2.0, Standard deviation 0.5040908488530289 %) was determined as 1.22%; the inhibition (Thailand/16681/1984, Concentration 99.01 uM, Number of replicates 2.0, Standard deviation 0.07028947937337628 %) came to 1.9%; the inhibition (Thailand/16681/1984, Concentration 198.0 uM, Number of replicates 2.0, Standard deviation 0.7181064342983147 %) was found to be 2.65%.
Take `O=Cc1ccc(N2CCC(C(=O)N[C@@H](CCO)c3ccccc3F)CC2)cc1`: the inhibition under setting [1] was 11.4%.
For `CNC(=O)[C@H]1CN(S(=O)(=O)c2ccc(Oc3ccccc3Cl)cc2)CCO1`, the inhibition (Thailand/16681/1984, Concentration 49.5 uM, Number of replicates 2.0, Standard deviation 0.2669928674711758 %) is -4.8%; the inhibition (Thailand/16681/1984, Concentration 99.01 uM, Number of replicates 2.0, Standard deviation 0.624095865646037 %) was -4.22%; the inhibition (Thailand/16681/1984, Concentration 198.0 uM, Number of replicates 2.0, Standard deviation 0.6183745152543801 %) was -5.47%.
As for `Nc1ccnc2c(Cl)cccc12`, the inhibition is -9.22% (Thailand/16681/1984, Concentration 49.95 uM, Number of replicates 2.0, Standard deviation 2.736837302484984 %) and -8.19% (Thailand/16681/1984, Concentration 99.9 uM, Number of replicates 2.0, Standard deviation 4.13445849353631 %).
Regarding `Nc1cccc2c(Cl)ccnc12`, the inhibition (Thailand/16681/1984, Concentration 49.95 uM, Number of replicates 2.0, Standard deviation 9.3539447807875 %) is 25.3% and the inhibition (Thailand/16681/1984, Concentration 99.9 uM, Number of replicates 2.0, Standard deviation 4.02175613474424 %) turned out to be 68.2%.
In the case of `Nc1ccc(Cl)c2cccnc12`, the inhibition (Thailand/16681/1984, Concentration 49.95 uM, Number of replicates 2.0, Standard deviation 3.8383177085719704 %) is -6.59% and the inhibition (Thailand/16681/1984, Concentration 99.9 uM, Number of replicates 2.0, Standard deviation 5.003138959022175 %) is -3.71%.

The values are drawn from ChEMBL document CHEMBL5606460, “ASAP - DENV-2 NS2B-NS3 protease fluorescence single point” (2024).
